This is a sample that favours compounds with a hit; in the whole collection about 27% have one here.
CYP2C9 inhib: blockers of cytochrome P450 2C9 activity – biochemical, luminescence, ADME assay, primary screen; 96,000 compounds, 20% hits; CYP2C9 Supersomes, luciferin-H conversion; P11712; inhibition, % at 5 µM;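 active = blocking of liver enzyme CYP2C9 beyond about 50% at 5 µM, limit read from the data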
Cav3 T inh: Cav3.2 calcium influx blockers – cell-based, Fluo-4 calcium fluorescence, FDSS, MLSMR library, primary screen; Voltage-dependent T-type calcium channel subunit alpha-1H (Homo sapiens), O95180; Cav3.2-expressing cells; hits give low values; AID 449739, 2010; B-score at 10 µM; 100,000 compounds, 4% hits;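 active = single-dose well whose peak fluorescence ratio is a statistical outlier from its plate by either plate-standardised score or position-corrected B-score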
CYP2C19 activ: human CYP2C19 activators, primary screen, biochemical, luminescence; activation factor at 5 µM; 96,000 tested, under 10 active; Cytochrome P450 2C19 (Homo sapiens), P33261; AID 1025, 2008; recombinant CYP2C19, luciferin-H EGE luminescence; hits give high values; 0 = fully inhibited enzyme, 1 = untreated enzyme;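 active = activation factor of at least 2 at 5 µM in the primary screen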;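 also: 0 = wells with 2.5 mM tranylcypromine and 1 = vehicle-only wells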
CYP2C19 inhib: blockers of cytochrome P450 2C19 activity – biochemical, luminescence, ADME assay, primary screen; 96,000 compounds, 21% hits; CYP2C19 Supersomes, luciferin-H EGE luminescence, 30 min; AID 778, 2007; P33261; inhibition, % at 5 µM;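 active = CYP2C19 inhibition above a set limit at 5 µM in the primary screen, cut at about 50% in these data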;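 also: plate controls were negative control wells for no effect and 2.5 mM tranylcypromine positive control for full effect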
CYP2C9 act: human CYP2C9 activators, primary screen, biochemical, luminescence; activation factor at 5 µM; recombinant CYP2C9, luciferin-H conversion; hits give high values; factor 1 = untreated enzyme, 0 = blocked; 96,000 compounds, 1.4% hits; Cytochrome P450 2C9 (Homo sapiens), P11712;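 active = activation factor of 2 or more for CYP2C9 at a 5 µM dose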;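 also: 0 = sulfaphenazole-blocked wells and 1 = vehicle-only wells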
The depositor's hits bear a star; . = no result shown.

SMILES	CYP2C9 inhib	Cav3 T inh	CYP2C19 activ	CYP2C19 inhib	CYP2C9 act
Cc1nn(C)c2ncc(C(=O)c3cc(F)ccc3O)cc12	68.0*	0.0346	0	95.2*	0.3
COc1cccc(NC(=O)CC2(CC(=O)O)CCCC2)c1	25.4	0.636	0.8	22.1	0.7
CCOC(=O)c1ccc(NC(=O)C(CC)CC)cc1	9.6	-0.636	0.5	54.7*	0.9
CCOc1ccc(NC(=O)Cn2nnc(-c3ccccc3NC(=O)CC)n2)cc1	88.7*	-0.582	0	100.4*	0.1
CCOC(=O)Cn1c(S(=O)(=O)Cc2ccccc2Cl)nc(-c2ccccc2)c1-c1ccccc1	41.6	-7.31*	0.8	19.0	0.6
COc1ccc2[nH]c(C)c(CCN3C(=O)C4CC=CCC4C3=O)c2c1 (centres undefined)	57.8*	0.477	0	97.2*	0.4
CCCNC(=O)NC(=O)CSc1nnc(C)n1N	-24.4	0.182	1.1	-8.7	1.2
O=C(NCc1ccccc1)c1ccc2c(c1)C(=O)N(Cc1ccncc1)C2=O	89.6*	-0.214	0.3	70.6*	0.1
CCOc1nc(NCCN2CCOCC2)nc(NC(C)C)n1	.	-0.0302	.	.	.
COc1ccc(C(NC(=O)/C=C\c2ccco2)c2ccc(OC)c(OC)c2)cc1 (centres undefined)	1.3	-1.06	1	3.3	1
Cc1ccnc(N2C(=O)OC(C)(C)C2(C)O)c1 (centres undefined)	16.6	0.231	0.9	10.3	0.8
CC(C)c1ccc(C2CC(=O)N3CN(Cc4ccco4)CSC3=C2C#N)cc1 (centres undefined)	72.7*	1.29	0.7	28.2	0.3
CC(C)(C)NC(=O)C(c1ccco1)N(C(=O)Cn1nnc(-c2ccc(F)cc2)n1)c1ccccc1F (centres undefined)	11.8	-5.02*	0.8	23.4	0.9
CC(C)CNS(=O)(=O)c1ccc2c(c1)OCCO2	30.8	0.371	0.6	41.5	0.7
Clc1ccc2c(c1)-c1nnc(Br)n1-c1ccccc1S2	.	-3.9*	.	.	.
COc1cc(CNc2cc(C)ccc2C)cc(OC)c1OC	82.4*	-0.529	0	98.1*	0.2
O=C(c1ccco1)N1CCN(C(c2ccccn2)c2nnnn2C2CCCC2)CC1 (centres undefined)	.	0.43	.	.	.
N=c1sccn1CC(=O)NCCc1ccc(Cl)cc1	-11.4	0.98	0.9	6.3	1.1
N#CC1=C2SCN(Cc3ccco3)CN2C(=O)CC1c1ccc(Cl)cc1 (centres undefined)	70.2*	0.989	0.4	61.3*	0.3
c1ccc(-c2nc(NC3CC3)nc(-n3ccnc3)n2)cc1	17.6	0.035	0.9	11.0	0.8
C=C(C)Cn1c(CCNC(=O)C(C)(C)C)nc2ccccc21	-2.0	1.25	0.7	27.3	1
COc1ccc(C2C(C#N)=C(N)Oc3c2oc(CO)cc3=O)c(OC)c1OC (centres undefined)	17.4	0.619	0.9	6.2	0.8
COc1c(O)cc2oc(-c3ccc(O)cc3)cc(=O)c2c1O	.	-0.874	.	.	.
COC(=O)C12CC3CC(C1)CC(n1cnc(Cl)n1)(C3)C2	.	0.789	.	.	.
CSCCC(NC(=O)c1ccccc1)C(=O)NCc1ccco1 (centres undefined)	9.4	0.867	0.5	45.1	0.9
SMILES	CYP2C9 inhib	Cav3 T inh	CYP2C19 activ	CYP2C19 inhib	CYP2C9 act
CCOC(=O)CCCc1sc(N)nc1-c1[nH]c(=O)[nH]c1C	-4.4	-0.0893	1.2	-17.4	1
Cc1cc(/C=N/n2cnnc2)c(C)n1-c1ccc(Cl)cc1Cl	94.0*	-2.18	0	99.2*	0.1
CCOC(=O)CSc1nc(N)c(C#N)c(-c2ccc(OCC)cc2)c1C#N	45.5	-0.219	0.7	28.0	0.5
O=C(NC1CCCCC1)C(=O)c1c(-c2ccccc2)[nH]c2ccccc12	.	-0.251	.	.	.
Cc1ccc(Nc2ncc3c(n2)CC(c2ccco2)CC3=O)c(C)c1 (centres undefined)	67.0*	-2.67	0.7	33.7	0.3
O=C(OCc1ccc(Cl)cc1Cl)c1ccncc1	43.7	-0.995	0.3	69.4*	0.6
O=S(=O)(c1ccccc1)n1ccc2ccccc21	-138.5	-2.55	0.6	36.2	2.4*
O=C(CSc1nnc(-c2ccc(F)cc2)o1)Nc1ccccc1N1CCOCC1	.	-1.44	.	.	.
N#Cc1ccccc1Cn1c(=O)n(Cc2ccc(C(=O)NCc3ccco3)cc2)c(=O)c2sccc21	36.1	-0.17	1.1	-8.0	0.6
COc1ccccc1CN1C(=O)CN(C2CCCC2)C(=O)C1c1ccc(F)cc1 (centres undefined)	24.1	-0.329	0.8	21.3	0.8
Cc1cc(NC(=O)C2CC(c3ccc(Cl)cc3)=NO2)no1 (centres undefined)	20.6	0.299	0.8	16.1	0.8
CC(=O)N(CN1C(=O)c2ccccc2C1=O)c1cccc(C)c1	26.3	0.0898	0	96.6*	0.7
COC(=O)c1ccc(CSc2nc3sc4c(c3c(=O)n2C)CCCC4)o1	93.6*	-1.5	0.2	84.0*	0.1
COC(CNc1cc(=O)oc2ccccc12)OC	4.3	0.106	0.9	13.1	1
CC1=CCC2C(=O)N(c3ccc(C)c(Br)c3)C(=O)C2C1 (centres undefined)	14.0	0.126	1	3.8	0.9
O=C(CSc1nnc(-c2ccco2)o1)NC1CCCCCC1	21.5	0.802	0.2	75.3*	0.8
COc1nc(C)nc(NC(=O)NS(=O)(=O)c2ccc(C)cc2)n1	-21.4	0.16	1	-0.4	1.2
Cc1nc(CC(=O)c2c(C)cc(O)cc2O)cs1	41.5	1.16	0.7	34.7	0.6
C=CCOC(=O)C1=C[C@H](c2ccc3c(c2)OCO3)C[C@H](OCCCCO)O1	.	-0.167	.	.	.
Cc1ccccc1Cn1c(C(=O)OC(C)C)cc2c1ccn2C	28.1	-0.838	0.5	53.0*	0.7
O=C(CSc1nnnn1-c1ccccc1)NC(=O)NCc1ccco1	-36.3	-0.0349	1	-0.6	1.4
O=C(NCc1ccco1)C1CC(c2c(Cl)cccc2Cl)=NO1 (centres undefined)	-134.3	0.656	0.7	31.6	2.3*
CCn1c(SCC(=O)c2ccccc2)nnc1-c1ccoc1C	53.6*	0.785	0	97.0*	0.5
CCOc1ccc2sc(NS(=O)(=O)c3ccc(OC)c(OC)c3)nc2c1	91.8*	-0.142	0.7	28.3	0.1
COc1cnc(SCC(=O)O)[nH]c1=O	-5.8	0.539	1.1	-7.7	1.1
